Experimental findings from ChEMBL document CHEMBL2218924, “A broad activity screen in support of a chemogenomic map for kinase signalling research and drug discovery” (Biochem J, 2013) are described below.

Assay [1] has as its target ALK tyrosine kinase receptor (Homo sapiens) (UniProt Q9UM73). As to conditions: at 10 µM.
The target in assay [2] is T1, Activin receptor type-1B (Homo sapiens) (UniProt P36896).
T1 sequence (whole entry): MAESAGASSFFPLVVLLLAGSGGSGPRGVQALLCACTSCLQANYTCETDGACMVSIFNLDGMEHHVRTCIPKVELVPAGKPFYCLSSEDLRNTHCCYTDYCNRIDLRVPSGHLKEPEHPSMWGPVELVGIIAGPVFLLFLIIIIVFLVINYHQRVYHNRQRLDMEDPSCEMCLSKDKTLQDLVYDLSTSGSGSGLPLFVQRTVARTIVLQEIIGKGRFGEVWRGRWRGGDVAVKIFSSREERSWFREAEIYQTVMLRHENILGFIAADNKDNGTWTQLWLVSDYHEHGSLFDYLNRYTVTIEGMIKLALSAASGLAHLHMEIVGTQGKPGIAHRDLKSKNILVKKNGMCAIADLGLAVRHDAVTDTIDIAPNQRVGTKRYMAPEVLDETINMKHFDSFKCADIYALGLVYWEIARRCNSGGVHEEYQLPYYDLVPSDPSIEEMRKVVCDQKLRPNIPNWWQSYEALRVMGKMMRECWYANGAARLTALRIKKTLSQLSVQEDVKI
As to conditions: at 1 µM.

For assay [3], the target named is T1, Activin receptor type-1B (Homo sapiens). As to conditions: at 10 µM.
The target of assay [4] is T2, AMP-activated protein kinase (AMPK) alpha-1/beta-1/gamma-1 (Homo sapiens) (UniProt P54619+Q9Y478+Q13131). Particulars: at 1 µM.
T2 sequence (P54619 whole entry): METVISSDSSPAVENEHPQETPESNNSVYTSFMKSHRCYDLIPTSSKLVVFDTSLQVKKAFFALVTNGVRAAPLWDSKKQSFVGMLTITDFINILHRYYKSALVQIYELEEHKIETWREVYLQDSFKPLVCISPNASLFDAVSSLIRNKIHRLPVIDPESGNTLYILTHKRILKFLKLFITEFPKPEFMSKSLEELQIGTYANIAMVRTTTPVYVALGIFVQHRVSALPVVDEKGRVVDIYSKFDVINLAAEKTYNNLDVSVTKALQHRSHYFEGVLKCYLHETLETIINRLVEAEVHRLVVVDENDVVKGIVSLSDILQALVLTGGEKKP
T2 sequence (Q13131 whole entry partner): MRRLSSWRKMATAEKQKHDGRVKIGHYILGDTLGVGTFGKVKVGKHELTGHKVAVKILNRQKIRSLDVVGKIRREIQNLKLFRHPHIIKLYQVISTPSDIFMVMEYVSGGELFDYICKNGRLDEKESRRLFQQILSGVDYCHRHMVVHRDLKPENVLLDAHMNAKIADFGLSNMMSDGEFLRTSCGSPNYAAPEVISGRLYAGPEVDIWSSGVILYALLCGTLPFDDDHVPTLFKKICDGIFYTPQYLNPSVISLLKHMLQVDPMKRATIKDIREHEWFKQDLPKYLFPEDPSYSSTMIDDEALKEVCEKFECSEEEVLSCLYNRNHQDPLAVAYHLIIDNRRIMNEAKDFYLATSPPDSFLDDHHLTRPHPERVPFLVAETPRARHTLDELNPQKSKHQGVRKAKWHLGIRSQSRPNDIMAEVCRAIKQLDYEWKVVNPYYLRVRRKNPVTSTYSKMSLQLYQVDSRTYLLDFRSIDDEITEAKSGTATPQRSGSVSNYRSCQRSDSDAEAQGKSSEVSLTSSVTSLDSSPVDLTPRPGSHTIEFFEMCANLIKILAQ
T2 sequence (Q9Y478 2-270 partner limits assumed): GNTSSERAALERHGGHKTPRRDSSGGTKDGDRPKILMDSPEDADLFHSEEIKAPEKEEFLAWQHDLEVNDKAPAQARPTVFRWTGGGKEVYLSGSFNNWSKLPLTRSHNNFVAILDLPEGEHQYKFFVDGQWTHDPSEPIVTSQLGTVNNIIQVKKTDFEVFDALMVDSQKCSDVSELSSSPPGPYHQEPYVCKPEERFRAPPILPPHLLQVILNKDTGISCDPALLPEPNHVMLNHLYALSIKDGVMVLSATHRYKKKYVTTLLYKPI
Assay [5] addresses T2, AMP-activated protein kinase (AMPK) alpha-1/beta-1/gamma-1 (Homo sapiens). As to conditions: at 10 µM.
Assay [6] addresses T3, AMP-activated protein kinase, AMPK (Homo sapiens) (UniProt P54646+O43741+P54619+Q9UGJ0+Q9Y478+Q13131+Q9UGI9). Particulars: at 1 µM.
Assay [7] concerns the target T3, AMP-activated protein kinase, AMPK (Homo sapiens). Particulars: at 10 µM.
For assay [8], the target named is T4, NUAK family SNF1-like kinase 1 (Homo sapiens) (UniProt O60285).
T4 sequence (whole entry): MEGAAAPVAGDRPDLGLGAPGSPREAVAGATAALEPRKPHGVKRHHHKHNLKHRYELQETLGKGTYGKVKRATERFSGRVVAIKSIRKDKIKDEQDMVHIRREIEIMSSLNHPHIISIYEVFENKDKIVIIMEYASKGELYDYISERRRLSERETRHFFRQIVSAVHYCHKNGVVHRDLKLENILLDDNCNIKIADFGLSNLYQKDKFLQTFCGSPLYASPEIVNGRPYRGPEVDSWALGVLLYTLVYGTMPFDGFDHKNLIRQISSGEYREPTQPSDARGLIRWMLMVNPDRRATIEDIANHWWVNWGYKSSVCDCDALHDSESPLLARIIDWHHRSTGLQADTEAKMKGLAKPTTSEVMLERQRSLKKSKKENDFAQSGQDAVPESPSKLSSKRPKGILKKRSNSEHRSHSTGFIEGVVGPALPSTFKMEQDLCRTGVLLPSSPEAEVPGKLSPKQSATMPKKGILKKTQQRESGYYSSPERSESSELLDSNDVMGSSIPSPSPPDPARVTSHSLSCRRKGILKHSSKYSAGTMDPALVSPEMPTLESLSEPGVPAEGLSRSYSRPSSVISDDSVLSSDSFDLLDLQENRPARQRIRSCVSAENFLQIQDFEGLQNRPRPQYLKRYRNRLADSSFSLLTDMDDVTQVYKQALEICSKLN
As to conditions: at 1 µM.

The target of assay [9] is T4, NUAK family SNF1-like kinase 1 (Homo sapiens). Particulars: at 10 µM.
In assay [10] the target is T5, Mitogen-activated protein kinase kinase kinase 5 (Homo sapiens) (UniProt Q99683).
T5 sequence (whole entry): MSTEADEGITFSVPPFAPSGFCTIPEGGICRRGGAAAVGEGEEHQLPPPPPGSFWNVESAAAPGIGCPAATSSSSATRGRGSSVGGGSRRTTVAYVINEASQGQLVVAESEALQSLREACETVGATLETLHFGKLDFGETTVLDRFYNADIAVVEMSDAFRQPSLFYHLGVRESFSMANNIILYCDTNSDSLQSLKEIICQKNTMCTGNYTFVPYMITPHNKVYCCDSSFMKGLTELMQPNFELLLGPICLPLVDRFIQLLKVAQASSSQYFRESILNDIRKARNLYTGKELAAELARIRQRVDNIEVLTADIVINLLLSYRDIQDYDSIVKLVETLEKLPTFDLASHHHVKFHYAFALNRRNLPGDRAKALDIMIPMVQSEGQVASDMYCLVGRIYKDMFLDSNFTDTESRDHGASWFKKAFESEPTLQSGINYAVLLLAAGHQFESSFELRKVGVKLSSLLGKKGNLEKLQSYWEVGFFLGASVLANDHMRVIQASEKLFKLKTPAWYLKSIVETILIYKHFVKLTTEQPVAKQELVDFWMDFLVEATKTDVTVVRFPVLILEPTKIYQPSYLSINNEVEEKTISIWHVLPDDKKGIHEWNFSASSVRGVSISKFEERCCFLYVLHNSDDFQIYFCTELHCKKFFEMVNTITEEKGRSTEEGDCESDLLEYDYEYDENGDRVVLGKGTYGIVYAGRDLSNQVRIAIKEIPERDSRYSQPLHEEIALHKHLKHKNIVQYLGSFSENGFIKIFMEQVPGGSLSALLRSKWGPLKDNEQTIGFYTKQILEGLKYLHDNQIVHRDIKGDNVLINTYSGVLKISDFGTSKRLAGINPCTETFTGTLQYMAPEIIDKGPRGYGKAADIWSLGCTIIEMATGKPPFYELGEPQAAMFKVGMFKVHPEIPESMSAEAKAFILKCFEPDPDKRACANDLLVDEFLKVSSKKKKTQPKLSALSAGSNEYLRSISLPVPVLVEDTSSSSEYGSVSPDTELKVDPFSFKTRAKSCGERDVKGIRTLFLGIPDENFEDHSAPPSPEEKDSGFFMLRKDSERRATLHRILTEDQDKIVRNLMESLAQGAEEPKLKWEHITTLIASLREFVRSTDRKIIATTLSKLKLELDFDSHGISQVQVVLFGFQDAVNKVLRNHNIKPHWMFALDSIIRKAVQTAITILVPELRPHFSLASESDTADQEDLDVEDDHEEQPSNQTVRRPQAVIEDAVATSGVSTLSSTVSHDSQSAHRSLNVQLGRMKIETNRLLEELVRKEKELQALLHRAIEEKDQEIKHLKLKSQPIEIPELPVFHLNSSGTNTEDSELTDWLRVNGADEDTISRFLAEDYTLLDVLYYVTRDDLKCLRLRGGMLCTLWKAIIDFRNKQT
As to conditions: at 1 µM.

Assay [11] has as its target Platelet-derived growth factor receptor alpha (Homo sapiens) (UniProt P16234). As to conditions: at 1 µM.
For assay [12] the target is unchanged. As to conditions: at 10 µM.
Assay [13] concerns the target Platelet-derived growth factor receptor beta (Homo sapiens) (UniProt P09619). As to conditions: at 1 µM.
Assay [14] shares this target. As to conditions: at 10 µM.
In assay [15] the target is T6, 3-phosphoinositide-dependent protein kinase 1 (Homo sapiens) (UniProt O15530).
T6 sequence (whole entry): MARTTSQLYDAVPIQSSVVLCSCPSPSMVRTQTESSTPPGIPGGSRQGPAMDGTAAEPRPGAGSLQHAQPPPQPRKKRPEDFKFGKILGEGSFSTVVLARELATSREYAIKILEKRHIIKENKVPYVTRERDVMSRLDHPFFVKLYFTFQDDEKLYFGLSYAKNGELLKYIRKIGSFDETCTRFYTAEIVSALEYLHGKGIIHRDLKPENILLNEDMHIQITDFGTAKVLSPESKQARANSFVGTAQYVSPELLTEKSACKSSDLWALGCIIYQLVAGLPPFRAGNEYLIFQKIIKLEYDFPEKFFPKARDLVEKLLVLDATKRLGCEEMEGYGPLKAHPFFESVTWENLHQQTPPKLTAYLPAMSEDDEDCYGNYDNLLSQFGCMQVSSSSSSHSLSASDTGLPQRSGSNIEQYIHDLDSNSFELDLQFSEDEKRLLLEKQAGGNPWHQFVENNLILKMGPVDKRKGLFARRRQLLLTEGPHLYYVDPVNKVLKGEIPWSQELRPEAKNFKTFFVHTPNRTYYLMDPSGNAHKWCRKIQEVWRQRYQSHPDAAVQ
Particulars: at 1 µM.

Assay [16] has as its target T6, 3-phosphoinositide-dependent protein kinase 1 (Homo sapiens). As to conditions: at 10 µM.
Assay [17] concerns the target cAMP-dependent protein kinase catalytic subunit alpha (Homo sapiens) (UniProt P17612). Particulars: at 1 µM.
For assay [18] the target is unchanged. Particulars: at 10 µM.
For assay [19], the target named is RAC-gamma serine/threonine-protein kinase (Homo sapiens) (UniProt Q9Y243). Particulars: at 1 µM.
Chain of RAC-gamma serine/threonine-protein kinase (Homo sapiens) (Q9Y243 whole entry): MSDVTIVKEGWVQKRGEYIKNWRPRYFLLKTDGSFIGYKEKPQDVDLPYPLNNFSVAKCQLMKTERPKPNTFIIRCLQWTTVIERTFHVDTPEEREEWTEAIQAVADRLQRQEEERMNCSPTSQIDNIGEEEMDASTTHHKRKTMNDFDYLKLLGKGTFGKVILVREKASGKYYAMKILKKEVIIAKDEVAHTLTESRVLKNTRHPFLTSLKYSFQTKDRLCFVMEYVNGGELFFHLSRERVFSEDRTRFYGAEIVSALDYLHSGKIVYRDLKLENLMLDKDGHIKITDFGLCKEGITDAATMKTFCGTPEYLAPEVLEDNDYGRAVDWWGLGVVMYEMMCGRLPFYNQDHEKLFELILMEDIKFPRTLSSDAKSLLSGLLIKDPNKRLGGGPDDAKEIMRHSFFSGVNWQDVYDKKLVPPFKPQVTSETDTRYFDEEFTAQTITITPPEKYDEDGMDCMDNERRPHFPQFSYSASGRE
The target is the same in assay [20]. As to conditions: at 10 µM.

Chain of Platelet-derived growth factor receptor beta (Homo sapiens) (P09619 whole entry): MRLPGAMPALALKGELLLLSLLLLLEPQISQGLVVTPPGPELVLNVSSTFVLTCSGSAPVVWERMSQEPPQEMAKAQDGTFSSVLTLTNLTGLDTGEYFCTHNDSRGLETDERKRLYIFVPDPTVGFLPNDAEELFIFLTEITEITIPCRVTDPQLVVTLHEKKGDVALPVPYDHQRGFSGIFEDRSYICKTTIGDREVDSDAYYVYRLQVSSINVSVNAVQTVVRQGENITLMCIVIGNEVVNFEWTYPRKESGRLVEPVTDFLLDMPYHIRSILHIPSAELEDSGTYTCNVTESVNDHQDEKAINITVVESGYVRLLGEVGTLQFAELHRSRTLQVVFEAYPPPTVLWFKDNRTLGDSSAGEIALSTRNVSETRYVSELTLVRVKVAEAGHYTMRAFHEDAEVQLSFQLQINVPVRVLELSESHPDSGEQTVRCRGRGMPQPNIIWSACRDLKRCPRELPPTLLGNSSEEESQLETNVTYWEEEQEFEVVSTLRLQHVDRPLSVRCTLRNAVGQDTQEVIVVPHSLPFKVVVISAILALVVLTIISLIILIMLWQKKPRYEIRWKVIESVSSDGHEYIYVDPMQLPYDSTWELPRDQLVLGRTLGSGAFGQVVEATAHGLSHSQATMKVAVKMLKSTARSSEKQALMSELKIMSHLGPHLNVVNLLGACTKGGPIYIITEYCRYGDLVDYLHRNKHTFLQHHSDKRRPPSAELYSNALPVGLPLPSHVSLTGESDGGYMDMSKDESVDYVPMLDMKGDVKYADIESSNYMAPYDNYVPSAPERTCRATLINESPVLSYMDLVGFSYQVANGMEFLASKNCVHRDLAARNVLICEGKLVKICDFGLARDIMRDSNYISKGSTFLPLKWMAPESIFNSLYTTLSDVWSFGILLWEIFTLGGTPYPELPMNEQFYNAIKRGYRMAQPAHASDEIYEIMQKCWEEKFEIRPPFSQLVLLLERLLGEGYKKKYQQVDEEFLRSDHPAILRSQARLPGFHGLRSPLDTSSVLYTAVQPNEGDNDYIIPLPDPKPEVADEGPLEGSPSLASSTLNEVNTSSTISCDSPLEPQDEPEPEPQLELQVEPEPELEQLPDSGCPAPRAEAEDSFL
Chain of ALK tyrosine kinase receptor (Homo sapiens) (Q9UM73 19-1620 limits assumed): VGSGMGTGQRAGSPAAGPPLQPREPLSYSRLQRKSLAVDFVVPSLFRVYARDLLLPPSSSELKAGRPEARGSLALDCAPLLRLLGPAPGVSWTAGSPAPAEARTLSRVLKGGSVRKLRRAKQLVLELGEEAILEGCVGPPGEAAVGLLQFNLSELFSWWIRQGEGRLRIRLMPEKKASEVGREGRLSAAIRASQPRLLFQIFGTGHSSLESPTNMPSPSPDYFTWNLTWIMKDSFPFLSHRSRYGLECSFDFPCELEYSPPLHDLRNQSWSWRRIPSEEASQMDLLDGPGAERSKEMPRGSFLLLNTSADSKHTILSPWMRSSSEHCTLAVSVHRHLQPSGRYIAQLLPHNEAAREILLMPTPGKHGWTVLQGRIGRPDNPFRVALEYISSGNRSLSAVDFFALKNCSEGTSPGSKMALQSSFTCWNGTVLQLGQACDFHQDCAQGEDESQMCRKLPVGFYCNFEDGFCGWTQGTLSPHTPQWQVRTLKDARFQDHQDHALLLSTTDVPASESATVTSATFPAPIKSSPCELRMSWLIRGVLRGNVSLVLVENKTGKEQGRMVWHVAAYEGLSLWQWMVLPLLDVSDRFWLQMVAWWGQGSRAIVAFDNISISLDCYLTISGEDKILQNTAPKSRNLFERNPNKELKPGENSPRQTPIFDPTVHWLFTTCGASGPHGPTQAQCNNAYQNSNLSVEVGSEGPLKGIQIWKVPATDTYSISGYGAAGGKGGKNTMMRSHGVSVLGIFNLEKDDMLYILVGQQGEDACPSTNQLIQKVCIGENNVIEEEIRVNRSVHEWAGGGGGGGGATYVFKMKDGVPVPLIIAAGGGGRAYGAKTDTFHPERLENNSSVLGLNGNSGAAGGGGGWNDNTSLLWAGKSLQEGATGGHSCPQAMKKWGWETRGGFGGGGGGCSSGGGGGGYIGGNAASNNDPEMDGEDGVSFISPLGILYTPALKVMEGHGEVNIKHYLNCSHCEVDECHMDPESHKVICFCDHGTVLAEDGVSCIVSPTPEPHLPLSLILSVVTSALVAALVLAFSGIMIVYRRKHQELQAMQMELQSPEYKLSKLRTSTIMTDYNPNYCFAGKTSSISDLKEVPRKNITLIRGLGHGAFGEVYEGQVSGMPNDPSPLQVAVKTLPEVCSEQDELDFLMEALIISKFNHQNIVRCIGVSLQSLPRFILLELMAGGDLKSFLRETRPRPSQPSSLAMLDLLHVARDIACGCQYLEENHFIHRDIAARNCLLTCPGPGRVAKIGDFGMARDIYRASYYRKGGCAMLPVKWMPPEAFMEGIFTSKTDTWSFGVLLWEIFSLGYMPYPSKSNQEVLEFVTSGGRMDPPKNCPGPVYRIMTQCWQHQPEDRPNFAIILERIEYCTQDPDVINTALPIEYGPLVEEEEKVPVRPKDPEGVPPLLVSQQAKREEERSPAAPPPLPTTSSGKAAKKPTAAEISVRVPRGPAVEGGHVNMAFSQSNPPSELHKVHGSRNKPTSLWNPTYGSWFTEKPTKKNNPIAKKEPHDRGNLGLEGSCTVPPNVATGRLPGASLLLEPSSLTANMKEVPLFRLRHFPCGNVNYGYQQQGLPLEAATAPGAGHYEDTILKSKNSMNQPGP

As to `CC(C)(C)n1nc(Cc2cccc3ccccc23)c2c(N)ncnc21`, the residual activity is 49% in [1]; 129% in assay [2]; 60% in [3]; 103% in [4]; 72% in assay [5]; 89% in assay [6]. For the same molecule, the residual activity in [7] came out at 74%; in [8], 105%; in assay [9] it was 92%; in assay [10], 111%; in assay [11], 116%; in [12], 72%. In addition, the residual activity is 99% in [13]; 71% in [14]; 108% in assay [15]; 117% in [16]; 34% in assay [17]; 8% in [18]. Moreover, the residual activity stood at 92% in assay [19] and 44% in [20].
Take `CCCC(=O)Oc1ccc2[nH]c(C(=O)c3cc4ccccc4[nH]3)cc2c1`: the residual activity in assay [1] was found to be 99%; in assay [2], 132%; in assay [3], 98%; in assay [4], 85%; in [5], 81%; in assay [6], 91%. The residual activity in [7] was determined as 96%; in assay [8] it was 98%; in [9], 84%; in [11], 108%; in assay [12] it was 85%; in [13], 99%. The residual activity in assay [14] amounted to 93%; in assay [17], 88%; in assay [18], 89%; in [19], 102%; in assay [20] it was 103%.
`O=c1c(-c2ccc(F)cc2)c(-c2ccncc2)[nH]n1-c1ccc(Cl)cc1`: the residual activity in assay [1] amounted to 65%; in assay [3], 22%; in assay [10] it was 100%; in assay [13], 100%; in assay [14] it was 99%; in assay [20] it was 65%.
`COc1cc2nccc(Oc3ccc(NC(=S)NC(=O)c4ccccc4C)cc3)c2cc1OC`: the residual activity came out at 47% in [1]; 126% in [2]; 96% in assay [3]; 88% in assay [4]; 70% in [5]; 81% in assay [8]. The residual activity in [9] is 74%; in assay [10], 88%; in assay [11] it was 7%; in assay [12], 2%; in [13], 31%; in assay [14] it was 9%. For the same molecule, the residual activity in assay [17] turned out to be 90%; in assay [19], 94%; in assay [20], 72%.
For `Nc1ncnc2c1c(-c1ccc(Oc3ccccc3)cc1)cn2C1CCCC1`, the residual activity in assay [1] turned out to be 27%; in [2] it was 125%; in [4] it was 99%; in assay [5], 61%; in [6], 94%; in assay [7], 63%. The residual activity in [8] turned out to be 83%; in assay [9], 67%; in assay [10], 90%; in [11] it was 17%; in [12], 4%; in assay [13], 54%. Further, the residual activity stood at 6% in assay [14]; 104% in [15]; 95% in assay [16]; 85% in assay [17]; 88% in [18]; 98% in [19]. Besides, the residual activity in [20] is 71%.
As for `O=C1NC(=O)C(c2c[nH]c3ccccc23)=C1c1c[nH]c2ccccc12`, the residual activity in [1] came out at 44%; in assay [2], 114%; in assay [3], 75%; in [4], 72%; in assay [5] it was 15%; in assay [6] it was 66%. The residual activity is 10% in assay [7]; 83% in assay [8]; 24% in assay [9]; 77% in assay [12]; 83% in assay [14]; 71% in assay [15]. For the same molecule, the residual activity in assay [16] was 18%; in [18], 55%; in assay [19], 100%; in [20], 36%.
